Results reported in PubChem BioAssay AID485297 (National Center for Advancing Translational Sciences (NCATS), 2010).
Screen size: about 320,000 compounds; about 9,100 (2.8%) were called active. Another 3% or so got no clear call; they are omitted. The call rests on the fitted dose curve; in most records, active means well fitted activation curve with a large enough effect; inconclusive means small, poorly fitted or top-dose-only effect; inactive means no such curve, though single readings can be large or run the other way. The full list was thinned out, with actives kept by preference.

Assay: qHTS Assay for Rab9 Promoter Activators; further: nearly all actives have a fitted effect of over 60% in size; on activation, negative = inhibition: % of control where 0% means no effect
Details: Huh7 Rab9 promoter-luciferase reporter, luminescence, 24 h; series mostly up to 9.22 µM
Method in brief: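 Luminescence read-out: Huh7 cells stably expressing Rab9-luciferase, treated 24 h with compound at 37 °C, then lysed with luciferase reagent for 10 min at ambient before reading.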
Potency means the concentration at half of the fitted maximal effect.

Potency, inactive:
Cc1ccc(NC(=O)c2cccs2)cc1S(=O)(=O)N(C)C
O=C(OCC(=O)N1CCCCCC1)c1cnc(Cl)c(Cl)c1
COCC(C)NC(=O)c1ccc(-n2nc(C(F)(F)F)cc2-c2cccs2)cc1 (stereo not drawn)
CCC(C)N(C(=O)CSc1nnnn1-c1ccccc1OC)C1CCS(=O)(=O)C1 (stereo not drawn)
COc1ccc(NC(=S)N2CCCC(CO)C2)c(OC)c1 (stereo not drawn)
CCOc1cc(CNCc2ccccn2)ccc1OCC(=O)NC(C)(C)C
Cn1c(SCC(=O)Nc2nccs2)nnc1-c1cccnc1
CN(C)C(CNC(=O)c1ccc(OCc2cn3ccccc3n2)cc1)c1ccco1 (stereo not drawn)
O=C(O)c1ccccc1N=N/C(=N/Nc1cc(S(=O)(=O)O)ccc1O)c1ccccc1
Brc1ccc(CN2CC[C@H]3C=CCc4cccc(c43)C2)cc1
COc1ccc([N+](=O)[O-])cc1NC(=O)CCc1ccccc1
S=C(NNC(=S)NC1CC2CCC1C2)NC1CC2C=CC1C2 (stereo not drawn)
CN(CC(=O)Nc1ccc(F)c(F)c1F)C(=O)Cn1cnc2c1c(=O)n(C)c(=O)n2C
CCOC(=O)N1CCN(S(=O)(=O)c2ccc3c(c2)C(C)C(=O)N3)CC1 (stereo not drawn)
COc1ccc([C@H]2CC(=O)C=C(/C=C/c3ccccc3)C2)cc1
COc1ccc(C(=O)NNC(=O)c2cnccn2)cc1[N+](=O)[O-]
Cn1c(N)c(C(=O)COC(=O)COc2ccc(Cl)cc2)c(=O)n(C)c1=O
COc1ccc(F)cc1C(=O)COC(=O)c1n[nH]c(=O)c2ccccc12
Cc1cc(C(=O)OCC(=O)Nc2nnc(C(C)C)s2)c2ccccc2n1
CCc1nnc(NC(=O)CCCSc2nc3ccccc3[nH]2)s1
COc1ccc(S(=O)(=O)N2CCOCC2)cc1NC(=O)CC1CC2CCC1C2 (stereo not drawn)
CCN(C(=O)COC(=O)c1c(C)nn(-c2ccccc2)c1Cl)c1c(N)n(Cc2ccccc2)c(=O)[nH]c1=O
O=C(/C=C/c1ccc2c(c1)OCO2)NCc1cn2cc(Cl)ccc2n1
Cc1cccc(-n2ncc(Cl)c(Cl)c2=O)c1
Nc1c(-c2cccc(Cl)c2)cnn1-c1cccc([N+](=O)[O-])c1
O=S(=O)(NC1CC1)c1ccc(Cl)cc1
NC(=O)c1ccsc1NC(=O)COC(=O)COc1ccc(C=O)cc1
COc1ccc(CCCc2nnc(SCc3nc4ccccc4c(=O)[nH]3)n2C)cc1
Cc1ccnc(NC(=O)c2ccco2)n1
CC(=O)c1ccc(NC(=O)c2sc3nc4n(c(=O)c3c2C)CCCCC4)cc1
COc1cc2c(cc1OC)CC1(CCCCC1)N=C2
CC(=O)c1c(C)[nH]c(C(=O)OCC(=O)Nc2c(C)n(C)n(-c3ccccc3)c2=O)c1C
CC(C)(C)n1ncc2c(=O)n(Cc3c(Cl)cccc3Br)cnc21
CCOc1ccc(N/C=C/C(=O)c2cc(OC)c(OC)c(OC)c2)cc1
COc1ccc(Cc2nnc(NC(=O)c3ccc(OC)cc3OC)s2)cc1
O=C(O)c1ccc(N=NN2CCOCC2)cc1
CN1CCN(S(=O)(=O)c2cccc(C(=O)Nc3sccc3C#N)c2)CC1
CCN1C(=O)C(=O)N(CC(=O)Nc2cc(C)ccc2C)C1=O
COC(=O)Cc1ccc(OC(=O)C2CCN(S(=O)(=O)c3ccc(OC)c(OC)c3)CC2)cc1
Cc1cc(C(=O)CSc2nc(N)cc(=O)[nH]2)c(C)n1Cc1ccco1
CC(NC(=O)c1ccco1)C(=O)Nc1nc(-c2ccccn2)cs1 (stereo not drawn)
COc1ccc2oc(=O)c(C(=O)N3CCCC3)cc2c1
CCOC(=O)c1c(NC(=O)CN2C(=O)NC3(CCC(C)CC3)C2=O)sc(C)c1CC (stereo not drawn)
COc1ccccc1C1CCN(C(=S)Nc2ccc(Br)cc2)CC1
CC(NC(=O)COC(=O)c1ccc2c(c1)OCO2)c1ccccc1 (stereo not drawn)
COc1ccc(NS(=O)(=O)c2ccc(C)c(C(=O)NCC(c3cccs3)N3CCOCC3)c2)cc1 (stereo not drawn)
CCN(CC(=O)Nc1c(F)cccc1F)C(=O)c1ccc(-c2ccccc2)cc1
Cc1cc(NC(=O)c2ccco2)c(=O)n(Cc2c(F)cccc2Cl)c1
CCCC(NCC(=O)Nc1ccccc1C(=O)NC1CC1)c1ccccc1 (stereo not drawn)
Cc1nc2ccc(NC(=O)C3CCCCC3)cc2s1
Cc1ccnc(NC(=O)CCCOc2ccccc2)c1
Cc1cc(SCc2c(F)cccc2Cl)nc(=O)[nH]1
CCOC(=O)CSc1nccc(N(C)C)c1C#N
O=C1C=C(c2cccc(Cl)c2O)C[C@@H](c2ccc(F)cc2)C1
COc1ccc(CNC(=O)c2cc(=O)c3c(C)cc(C)cc3o2)cc1
O=C(COC(=O)c1ccncc1)c1ccccc1
O=C(Nc1cc(-c2nc3ncccc3o2)ccc1Cl)c1ccco1
COCCCNc1nc2c(-c3cccc(C)c3)nnn2c2ccc(Cl)cc12
O=C(CCc1nc2sc3c(c2c(=O)[nH]1)CCCC3)NCC(=O)Nc1ccccc1Br
COc1cc2c(cc1OC)/C(=C/C(=O)c1ccc(NC(C)=O)cc1)NCC2
CCC1(CC)NC(=O)N(CC(=O)OCC(=O)c2cc(C)c(C)cc2C)C1=O
O=C(CN1CCC(O)(c2cccc(C(F)(F)F)c2)CC1)NCCc1ccccc1
CC(C)n1ncc2c(C(=O)NCc3ccccc3CN(C)C)cc(C3CC3)nc21
COCCN(C(=O)CC1CCCCC1)c1c(N)n(CC(C)C)c(=O)[nH]c1=O
CC(=O)Nc1ccc(NC(=O)C(NS(=O)(=O)c2ccc3c(c2)OCCO3)C(C)C)cc1 (stereo not drawn)
CN(C)C(=O)c1ccc(NC(=O)COC(=O)c2cc3c(s2)CCCCC3)cc1
CC(=O)C[C@@H](O)CC(=O)[C@H]1OC(=O)CCCCCCc2ccccc21
COc1ccc(-c2noc(CNC(=O)C(C)Oc3ccccc3)n2)cc1 (stereo not drawn)
Cc1nc(SCC(=O)NC2CCCCC2C)c(C#N)c(C)c1C (stereo not drawn)
CC(NC(=O)CN(C)S(=O)(=O)c1ccc(F)cc1)C1CC2CCC1C2 (stereo not drawn)
O=C(O)CSc1ccc(S(=O)(=O)N2CCCC2)cn1
NC(=O)c1ccsc1NC(=O)c1ccco1
COc1ccc(C(C)(C)C)cc1NC(=O)CCN1C(=O)C2CCCCC2C1=O (stereo not drawn)
CC(C)c1nc2cc(C(=O)NC(C)c3cnn(C)c3)ccc2o1 (stereo not drawn)
CCC(C)NC(=O)CCCc1ccccc1 (stereo not drawn)
N/C(=N\OC(=O)N1c2ccccc2Sc2ccccc21)c1ccc(Br)cc1
COc1ccccc1C(=O)NCC(=O)OCC(=O)Nc1nnc(-c2ccccc2)o1
O=C(COc1ccccc1Cl)N1N=C(c2cccs2)CC1c1ccco1 (stereo not drawn)
Cc1ccc2cc(/C=N/NC(=O)[C@@H]3CCCN3)c(Cl)nc2c1
Cc1c(C(C)CCCO)oc(=O)c2c1Oc1c(C)c(C(C)C[C@@H](C)O)oc(=O)c1C2 (stereo partly drawn)

Potency, active:
CCN(CC)S(=O)(=O)c1cc(C(=O)Nc2ccccn2)ccc1C 1.78 µM
Clc1ccc2nc(CSc3ccccc3)cn2c1 0.316 µM
O=C(c1cc(-c2cccs2)on1)N1CCCCC1 0.562 µM
Fc1ccc2nc(N3CCCCC3)sc2c1 0.891 µM
Cc1cc(N)n2nc(-c3ccc(C(C)(C)C)cc3)cc2n1 2.51 µM
c1c2c(cc3sc(N4CCCCC4)nc13)OCCO2 0.355 µM
Cc1ccc(OCc2cc(C(=O)N(C)CCc3ccccc3)no2)cc1C 3.98 µM
Cc1ccc(N/C=C/C(=O)c2ccccc2)cc1C 0.562 µM
Cc1nc2cc(NC(=O)Nc3cccc(F)c3)ccc2n1C 0.0891 µM
O=C(O)C1CCN(C(=O)OCc2ccccc2)CC1 4.47 µM
O=C(NCCOc1ccccc1)c1ccccc1 0.708 µM
C/C(=N\Nc1cccc(C(=O)O)c1)c1ccc2c(c1)Nc1ccccc1S2 3.16 µM
CC(C)Sc1ncnc2c1cnn2-c1ccccc1 1 µM
COc1ccc(OCc2cccc(C(=O)N3CCCC3)c2)cc1 0.398 µM
O=C(NCCc1c[nH]c2ccccc12)c1cc2ccccc2oc1=O 3.98 µM
CC1CCCN(c2ccc(C(=O)NCCc3ccccc3)cn2)C1 (stereo not drawn) 2.51 µM
CC(C)c1ccc(C(=O)NCCCc2ccccc2)cc1 3.16 µM
Cc1ccc(C(=O)NNc2ncnc3ccccc23)cc1 3.98 µM
O=C(CSc1nnnn1C1CCCC1)N1CCCCC1 3.16 µM
COc1ccc2nc(NC(=O)c3ccc(Br)s3)sc2c1 2.24 µM
Cc1ccc(-c2noc(C3CCCN(C(=O)c4cccc(Cl)c4)C3)n2)o1 (stereo not drawn) 3.55 µM
COc1ccc(Nc2nc(-c3ccccc3)cs2)cc1 2.51 µM

activation, negative = inhibition, inactive:
CCCC[C@]12Cc3cc(OC)c(OC)cc3C(O1)C1=C(CC3(CCCCC3)OC1=O)O2 -3.75% [at 1.84 µM]
